{"source": "PubChem BioAssay (NCATS)", "note": "Inconclusive results are not listed. Unmarked numbers belong to inactive results. The call rests on the fitted dose curve; in most records, active means well fitted inhibition curve with a large enough effect; inconclusive means small, poorly fitted or top-dose-only effect, or effect the other way; inactive means flat fitted curve, though single readings scatter. On the % scale 0 is the no-effect control and ±100 the full control effect.", "data": [{"biological_target": "ATP-dependent 6-phosphofructokinase (Trypanosoma brucei brucei) (UniProt O15648)", "sequence (O15648 whole entry, looked up)": "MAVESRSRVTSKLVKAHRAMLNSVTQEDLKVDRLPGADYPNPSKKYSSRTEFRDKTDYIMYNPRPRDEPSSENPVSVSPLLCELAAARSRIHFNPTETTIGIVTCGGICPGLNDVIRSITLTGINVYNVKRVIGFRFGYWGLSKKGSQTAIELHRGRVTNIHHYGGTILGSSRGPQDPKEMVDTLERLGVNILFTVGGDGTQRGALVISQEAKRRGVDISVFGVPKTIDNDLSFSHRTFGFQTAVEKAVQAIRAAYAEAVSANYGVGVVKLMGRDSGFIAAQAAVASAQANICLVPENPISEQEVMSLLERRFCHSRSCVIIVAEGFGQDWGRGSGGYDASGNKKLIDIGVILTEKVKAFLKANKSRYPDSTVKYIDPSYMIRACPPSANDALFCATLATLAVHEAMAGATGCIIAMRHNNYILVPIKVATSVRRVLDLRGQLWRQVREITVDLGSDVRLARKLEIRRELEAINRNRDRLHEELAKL", "test": "qHTS Assay to Find Inhibitors of T. brucei phosphofructokinase: hit validation (AID 492961)", "conditions": "T. brucei PFK, ADP-Glo luminescence; series mostly up to 51.4 µM; activity change, negative = inhibition: at the top concentration", "outline": "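Luminescence from ADP-Glo reports ADP generated as T. brucei PFK (1.25 nM) phosphorylates 0.5 mM fructose-6-phosphate using 0.1 mM ATP. Reactions ran 45 min at room temperature, pH 8.0.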", "values": [{"smiles": "CN(C)CCOc1ccc(/C(=C(/CCCl)c2ccccc2)c2ccccc2)cc1", "activity change, negative = inhibition": "-5.67%"}, {"smiles": "CC(=O)Nc1ccc(NC(=S)NC(=O)c2ccc(C(C)(C)C)cc2)cc1", "activity change, negative = inhibition": "-8.57%"}, {"smiles": "CCN(CC)C(=S)S", "activity change, negative = inhibition": "7.93%"}, {"smiles": "COc1cc(C)c(/C=C/C(C)=C/C=C/C(C)=C/C(=O)O)c(C)c1C", "activity change, negative = inhibition": "7.99%"}, {"smiles": "COc1ccc2c(c1)OC(C)(C)C(c1ccccc1)C2c1ccc(OCCN2CCCC2)cc1", "note": "(stereo unspecified)", "activity change, negative = inhibition": "18.3%"}, {"smiles": "Cc1ncc(COP(=O)(O)O)c(CN)c1O", "activity change, negative = inhibition": "20.5%"}, {"smiles": "COc1ccc(/C=C/C(=O)OCCC(C)C)cc1", "activity change, negative = inhibition": "3.47%"}, {"smiles": "NCCN", "activity change, negative = inhibition": "9.08%"}, {"smiles": "CC(C)c1ncc([N+](=O)[O-])n1C", "activity change, negative = inhibition": "-14.1%"}, {"smiles": "CNC(=O)[C@H](Cc1c[nH]c2ccccc12)NC(=O)[C@@H](CC(=O)NO)CC(C)C", "activity change, negative = inhibition": "-6.96%"}, {"smiles": "CCCC(CCC)C(=O)OC1C[C@H]2CC[C@@H](C1)[N+]2(C)C", "note": "(stereo partly specified)", "activity change, negative = inhibition": "-3.92%"}, {"smiles": "N#Cc1ccc2c(c1)N(CCCN1CCC(O)CC1)c1ccccc1S2", "activity change, negative = inhibition": "-0.594%"}, {"smiles": "Cc1cccc(C)c1NC(=O)NC1=CCCN1C", "activity change, negative = inhibition": "-3.07%"}, {"smiles": "OC[C@H]1O[C@@](CO)(O[C@H]2O[C@H](CO)[C@@H](O)[C@H](O)[C@H]2O)[C@@H](O)[C@@H]1O", "activity change, negative = inhibition": "-5.18%"}, {"smiles": "OCc1ccccc1", "activity change, negative = inhibition": "-5.87%"}, {"smiles": "FC(F)(F)COCC(F)(F)F", "activity change, negative = inhibition": "2.37%"}, {"smiles": "O=c1n(CC2CO2)c(=O)n(CC2CO2)c(=O)n1CC1CO1", "note": "(stereo unspecified)", "activity change, negative = inhibition": "-8.88%"}, {"smiles": "CCC(=O)c1ccc2c(c1)N(CCCN1CCN(CCO)CC1)c1ccccc1S2", "activity change, negative = inhibition": "4.64%"}, {"smiles": "CC(=O)N=c1sc(S(N)(=O)=O)nn1C", "activity change, negative = inhibition": "-2.59% [at 24.3 µM]"}, {"smiles": "Cc1ncc(C[n+]2csc(CCOP(=O)(O)OP(=O)(O)O)c2C)c(N)n1", "activity change, negative = inhibition": "-1.25%"}, {"smiles": "CCN(CC)CCOc1ccccc1OC", "activity change, negative = inhibition": "-4.07%"}, {"smiles": "OB(O)O", "activity change, negative = inhibition": "-1.62%"}, {"smiles": "CCCCCCCCCCCC(=O)N(CCO)CCO", "activity change, negative = inhibition": "7.15%"}, {"smiles": "COc1ccc(/C=N/NC(=O)c2ccncc2)c(C(=O)O)c1OC", "activity change, negative = inhibition": "-4.08%"}, {"smiles": "CN(C)CCCSc1ccccc1NC(=O)/C=C/c1ccccc1", "activity change, negative = inhibition": "-2.13%"}, {"smiles": "CCCc1nc(C(C)(C)O)c(C(=O)OCc2oc(=O)oc2C)n1Cc1ccc(-c2ccccc2-c2nn[nH]n2)cc1", "activity change, negative = inhibition": "8.56%"}, {"smiles": "CC(=O)Nc1ccc(OC(=O)c2ccccc2O)cc1", "activity change, negative = inhibition": "-6.68%"}, {"smiles": "CC(C)(COP(=O)(O)OP(=O)(O)OC[C@H]1O[C@@H](n2cnc3c(N)ncnc32)[C@H](O)[C@@H]1OP(=O)(O)O)C(O)C(=O)NCCC(=O)NCCS", "note": "(stereo partly specified)", "activity change, negative = inhibition": "-13.3%"}, {"smiles": "CCCCCCCCCCCCCCCCCCCCCC(=O)Nc1ccn([C@@H]2O[C@H](CO)[C@@H](O)[C@@H]2O)c(=O)n1", "activity change, negative = inhibition": "0%"}, {"smiles": "OCCCNc1ccccc1", "activity change, negative = inhibition": "-2.68%"}, {"smiles": "Cc1ccccn1", "activity change, negative = inhibition": "6.94%"}, {"smiles": "O=C1CCC(c2ccccc2)(C2CCN(Cc3ccccc3)CC2)C(=O)N1", "note": "(stereo unspecified)", "activity change, negative = inhibition": "-4.14%"}, {"smiles": "Nc1nccs1", "activity change, negative = inhibition": "-3.99%"}, {"smiles": "NCC[C@H](O)C(=O)N[C@@H]1C[C@H](N)[C@@H](O[C@H]2O[C@H](CN)CC[C@H]2N)[C@H](O)[C@H]1O[C@H]1O[C@H](CO)[C@@H](O)[C@H](N)[C@H]1O", "activity change, negative = inhibition": "7.52%"}, {"smiles": "FC(F)(F)C(F)(F)C(F)(F)C(F)(F)C(F)(F)C(F)(F)F", "activity change, negative = inhibition": "-7.24%"}, {"smiles": "CC(C)(C)CC(C)(C)c1ccc(OCCO)cc1", "activity change, negative = inhibition": "4.02%"}]}]}
